Screening data from PubChem.
Rows were chosen to be rich in hits. Some 4.6% of all compounds tested hit in one or more screens of this group.
FAS TE block – inhibitors of human fatty acid synthase thioesterase domain; P49327; recombinant FAS-TE, OMFH fluorogenic substrate, fluorescence endpoint; inhibition, % at 15 µM; actives 0.67% (n = 360,000); AID 602261;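 active = compounds whose normalised, plate-corrected inhibition of enzyme fluorescence in the single-dose primary screen is 50% or more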;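 note: 0% = DMSO with enzyme and 100% = substrate without enzyme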
GRIN3A LBD mod – NR3A (human) ligand-binding domain modulation. NR3A LBD differential scanning fluorimetry, Tm shift; 0% = protein alone, 100% = glycine-bound protein. Tm shift relative to glycine control, % at 25 µM. actives 2.5% (n = 340,000). AID 1259313;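 active = melting temperature shift of at least 10% of the positive control shift, at one fixed dose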
ADAM10 inh – ADAM10 inhibition, QFRET primary screen. inhibition, % at 7 µM. actives 0.62% (n = 370,000). O14672. recombinant ADAM10, EDANS/DABCYL FRET peptide cleavage, 3 h;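 active = inhibition above a per-campaign cutoff equal to the mean of compounds falling between control-based bounds plus 3 SD, cut at about 20% in these data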;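 note: 0% = DMSO wells while the 100% control is not disclosed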
Target sequence (O14672 214-748 limits assumed): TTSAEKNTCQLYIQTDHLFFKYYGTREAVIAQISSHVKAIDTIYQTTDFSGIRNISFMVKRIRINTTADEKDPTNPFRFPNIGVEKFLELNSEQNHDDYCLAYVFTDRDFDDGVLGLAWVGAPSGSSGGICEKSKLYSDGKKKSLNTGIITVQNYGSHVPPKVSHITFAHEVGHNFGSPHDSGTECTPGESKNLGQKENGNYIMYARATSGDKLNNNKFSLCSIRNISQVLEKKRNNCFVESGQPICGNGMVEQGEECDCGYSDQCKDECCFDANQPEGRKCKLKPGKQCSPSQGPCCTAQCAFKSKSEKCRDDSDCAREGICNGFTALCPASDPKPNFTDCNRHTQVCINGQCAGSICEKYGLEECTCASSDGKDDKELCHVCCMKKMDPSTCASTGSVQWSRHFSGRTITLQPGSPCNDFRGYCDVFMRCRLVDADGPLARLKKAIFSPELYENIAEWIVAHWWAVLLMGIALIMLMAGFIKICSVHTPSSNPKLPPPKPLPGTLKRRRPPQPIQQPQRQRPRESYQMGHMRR
ADAM17 inh – inhibitors of human ADAM17. AID 720648. P78536. recombinant ADAM17, EDANS/DABCYL FRET peptide cleavage. actives 0.83% (n = 370,000). inhibition, % at 6.95 µM;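 active = inhibition above the mean of compounds lying between control limits plus 3 SD, set per campaign, cut at about 8.5% in these data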;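 note: 0% = DMSO-only wells as the low control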
proKLK7 act – activates the human kallikrein-7 zymogen; P49862; purified proKLK7, EDANS-DABCYL substrate fluorescence; 100% is mature enzyme control, 0% vehicle; activation, % at 7 µM; actives 0.9% (n = 370,000);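 active = activation above the mean of all tested compounds plus 3 SD, computed per campaign excluding outliers beyond control limits, cut at about 13% in these data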
Starred values were filed as active, the others as inactive.

`O=C(NNc1ccc(C(F)(F)F)cc1[N+](=O)[O-])c1ccc(NS(=O)(=O)c2ccc(F)cc2)cc1` gave FAS TE block 19.3, GRIN3A LBD mod 22.2*, ADAM10 inh 16.5, ADAM17 inh 4.5 and proKLK7 act -0.5.
Screening CCOc1ccc(-c2ccc(/C=C3/C(=N)N4C=CSC4=NC3=O)o2)c([N+](=O)[O-])c1 returned FAS TE block -7.7, GRIN3A LBD mod 14.4*, ADAM10 inh -19.0, ADAM17 inh -3.9 and proKLK7 act -0.4.
O=C(Nc1ccc2oc(-c3ccccc3)nc2c1)c1cccs1 was read as FAS TE block 2.5, GRIN3A LBD mod 10.7*, ADAM10 inh -126.3, ADAM17 inh -37.6 and proKLK7 act -10.1.
Screening CCCCCCCCN1C(=O)[C@@H](CC(=O)N2CCOCC2)C[C@@]2(C(=O)OC)C1=C[C@H](C(C)(C)C)O[C@@H]2C returned ADAM10 inh 3.7, ADAM17 inh 1.2 and proKLK7 act 0.3.
For Cc1ccc(-c2nn(-c3ccccc3)cc2C(=O)Nc2ccc(C)c(S(=O)(=O)N3CCOCC3)c2)cc1 the results were FAS TE block 41.0, GRIN3A LBD mod 7.8, ADAM10 inh 9.6, ADAM17 inh 4.2 and proKLK7 act 0.1.
For O=S(=O)(Nc1cccc(-c2cn3ccsc3n2)c1)c1ccc(F)cc1 the results were FAS TE block 8.1, GRIN3A LBD mod -12.4, ADAM10 inh 5.5, ADAM17 inh -6.7 and proKLK7 act 0.3.
`Cc1ccc2nc(C)c(C(=O)N/N=C/c3ccco3)cc2c1` gave FAS TE block -12.4, GRIN3A LBD mod 11.5*, ADAM10 inh -2.3, ADAM17 inh 2.0 and proKLK7 act -0.6.
`Cc1ccc(Nc2c(F)cccc2Cl)c(CC(=O)O)c1` gave ADAM10 inh 5.5, ADAM17 inh 0.8 and proKLK7 act -0.8.
For c1ccc(-c2noc(-c3ccccc3-c3ccccc3)n2)cc1 the results were FAS TE block 28.5, GRIN3A LBD mod 13.1*, ADAM10 inh -1.1, ADAM17 inh -2.0 and proKLK7 act 0.1.
Screening Cc1[nH]n(-c2ncc(-c3ccc(Cl)cc3)s2)c(=O)c1C(c1ccc(Cl)cc1)C(C#N)C#N (stereo unspecified) returned FAS TE block 20.8 and GRIN3A LBD mod 17.1*.
For NS(=O)(=O)c1ccc2nc(NC(=O)c3ccc4c(c3)OCCO4)sc2c1 the results were FAS TE block -4.9, GRIN3A LBD mod -1.7, ADAM10 inh -5.3, ADAM17 inh -3.5 and proKLK7 act 0.4.
For Cc1nc(C(=O)N2CCOCC2)sc1C1(C)CC(c2ccccc2)=NO1 (stereo unspecified) the results were FAS TE block -4.8, GRIN3A LBD mod 14.3*, ADAM10 inh 0.3, ADAM17 inh 0.0 and proKLK7 act 0.0.
O=C(Nc1ccc2c(c1)Cc1ccccc1-2)c1ccco1 was read as FAS TE block 12.9, GRIN3A LBD mod 22.0*, ADAM10 inh -5.8, ADAM17 inh -3.5 and proKLK7 act 1.0.
Cc1ccc(OCc2nnc(SCC(=O)c3ccc(-c4ccccc4)cc3)n2Cc2ccco2)cc1 was read as ADAM10 inh -7.6, ADAM17 inh -3.4 and proKLK7 act -1.1.
CCCC[C@H]1C2CC(OC(=O)Nc3ccc(C)cc3)C(C2)[C@H]2CCCCN21 (stereo partly specified) was read as ADAM10 inh -0.8, ADAM17 inh 0.4 and proKLK7 act 0.2.
Screening Cc1nn(C)c(C)c1C1C(C#N)=C(N)OC2=C1C(=O)CCC2 (stereo unspecified) returned FAS TE block -14.1, GRIN3A LBD mod 11.6*, ADAM10 inh -2.2, ADAM17 inh 0.4 and proKLK7 act 0.9.
`O=[N+]([O-])c1cccc(-c2csc(Nc3ccccc3)n2)c1` gave FAS TE block 38.3, GRIN3A LBD mod 30.3*, ADAM10 inh 8.8, ADAM17 inh 3.1 and proKLK7 act -0.3.
For COc1cc(/C=N/NC(=O)c2ccncc2)ccc1OCC(=O)Nc1ccc(C)c(C)c1 the results were FAS TE block -5.9, GRIN3A LBD mod 11.5*, ADAM10 inh -7.0, ADAM17 inh -3.0 and proKLK7 act -8.7.
`CCN(CC)S(=O)(=O)c1ccc(C(=O)Nc2nnc(NC(=S)Nc3ccccc3)s2)cc1` gave FAS TE block 2.9, GRIN3A LBD mod 28.2*, ADAM10 inh 8.4, ADAM17 inh 4.2 and proKLK7 act 0.1.
